Assay outcomes deposited in PubChem BioAssay by several laboratories.
This is a sample that favours compounds with a hit; in the whole collection about 3.3% have one here.
Smad3 inh: inhibitors of human Smad3 transcription factor binding; inhibition, % at 25 µM; TR-FRET Smad3/Dy647-FoxH1 peptide binding, europium anti-His; 88,000 tested, 0.29% active;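 active = compounds that reduce the energy-transfer binding signal between the protein and its labelled peptide by more than half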
Target sequence (P84022 whole entry, looked up): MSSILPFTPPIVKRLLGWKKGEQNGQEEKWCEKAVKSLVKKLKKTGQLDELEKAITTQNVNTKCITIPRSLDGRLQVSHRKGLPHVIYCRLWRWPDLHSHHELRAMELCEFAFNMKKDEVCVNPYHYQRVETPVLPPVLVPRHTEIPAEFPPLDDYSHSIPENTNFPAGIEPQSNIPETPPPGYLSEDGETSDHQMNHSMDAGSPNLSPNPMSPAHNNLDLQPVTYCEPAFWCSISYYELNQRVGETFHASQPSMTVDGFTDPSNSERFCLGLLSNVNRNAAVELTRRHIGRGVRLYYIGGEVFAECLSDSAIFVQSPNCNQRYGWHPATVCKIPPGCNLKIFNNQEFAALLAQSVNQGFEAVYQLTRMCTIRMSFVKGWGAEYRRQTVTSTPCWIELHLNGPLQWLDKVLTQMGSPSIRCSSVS
FAK inh: inhibitors of human focal adhesion kinase; inhibition, %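 (tested at 7 µM)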; biochemical FAK kinase activity assay; AID 727; 97,000 tested, 0.84% active; in the data active = inhibition above about 19%
ERa coact inh: ER-alpha (human) coactivator binding inhibition. inhibition, % at 25.6 µM. TR-FRET ER-alpha LBD / SRC-1 peptide, estradiol-bound. 86,000 tested, 1.7% active; in the data active = inhibition above about 50%
ERa coact pot: ER-alpha (human) coactivator binding potentiation. TR-FRET ERalpha-LBD/SRC-Cy5 coactivator binding, 2 h; 100 = basal binding, no effect. 86,000 tested, 1.3% active. P03372. coactivator binding (% of control), % at 25.6 µM; in the data active = activity above about 200%;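 also: binding measured in presence of low estradiol as agonist stimulus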
ERb coact inh: blocks coactivator binding to human estrogen receptor beta; Q92731; TR-FRET ER-beta LBD / SRC1-Cy5 peptide binding; receptor agonist-loaded with 1 µM estradiol; inhibition, % at 25.6 µM; 86,000 tested, 1.3% active;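 active = compounds whose percent inhibition of the receptor-coactivator binding signal exceeds about 50% in the single-dose screen, limit read from the data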
A number is an active result; – = inactive; · = no result shown; ! = a repeat was not active; [ ] = remark or other dose.

SMILES	Smad3 inh	FAK inh	ERa coact inh	ERa coact pot	ERb coact inh
COc1ccccc1CNc1ncnc2c1nnn2Cc1ccccc1	–	–	–	–	–
CCCSc1nc2c(cnn2-c2ccccc2)c(=O)[nH]1	–	·	–	201	–
CCOC(=O)c1cnc2ccc(OCC)cc2c1N1CCN(c2ccccc2)CC1	–	–	–	–	–
COC(=O)Cc1csc(N)n1	–	–	–	–	63![fluorescence artefact?]
CN(C)C(=O)c1ccccc1-c1ccccc1	–	–	–	241	–
N#Cc1nc(-c2ccc(OCc3ccccc3)cc2)oc1NCCN1CCOCC1	–	–	–	235[fluorescence artefact?]	–
C[C@@H](CCC(=O)O)C(=O)O	–	·	·	·	·
CCCCCCCc1nc2c(=O)n(C)c3ccccc3c2o1	–	–	–	–	–
Cc1ccc(-c2nnc(N3CCN(C(=O)CN4C(=O)c5ccccc5C4=O)CC3)c3ccccc23)cc1	–	–	58	–	–
O=C(O)C1C(C(=O)O)C(C(=O)O)C1C(=O)O (stereo not given)	–	·	·	·	·
Oc1ccc(Cc2nccc3cc(O)c(O)cc23)cc1O	89.0	·	·	·	·
CO/N=C(\c1nonc1N)N1CCN(c2ccc(Cl)cc2[N+](=O)[O-])CC1	·	–	·	·	·
O=C1CCC(c2ccccc2)=NN1c1nc2ccccc2s1	–	·	·	·	·
CCCCCCCC(=O)NC(Nc1ccc(S(N)(=O)=O)cc1)C(Cl)(Cl)Cl (stereo not given)	·	–	·	·	·
Cc1ccc(Sc2c(C)nn(C(=O)c3cccc(S(=O)(=O)N4CCOCC4)c3)c2C)cc1	–	–	–	237[fluorescence artefact?]	–
Cc1cc(C)n(C(=O)c2ccc(C)c(S(=O)(=O)N3CCCC3)c2)n1	–	–	–	–	–
Cc1ccc(S(=O)(=O)N2CCCCC2)cc1C(=O)Nc1ccc2cn[nH]c2c1	–	–	–	–	–
COc1ccc2c3c([nH]c2c1)[C@H]1C[C@@H]2[C@H](C[C@@H](O)[C@H](OC)[C@H]2C(=O)O)CN1CC3	–	·	·	·	·
COc1cc(C(=O)Nc2cccc(-c3nc4cc(C)ccc4o3)c2)cc(OC)c1OC	–	·	72[fluorescence artefact?]	252[fluorescence artefact?]	–
CCN1CCc2nc(NC(=O)Cc3ccc4c(c3)OCCO4)sc2C1	–	–	54	–	–
COc1cccc(OC)c1C(=O)N1CCN(c2ccccn2)CC1	–	–	–	–	51.7[fluorescence artefact?]
N#Cc1c(NC(=O)c2ccncc2)sc2c1CCC2	–	–	91[fluorescence artefact?]	–	91[fluorescence artefact?]
COC(=O)/C(=C\Nc1ccccc1N)c1ncc(C(F)(F)F)cc1Cl	–	–	–	–	–
CCOC(=O)c1cc(C#N)c(SCc2ccc(C#N)cc2)nc1C	64.0[fluorescence artefact?]	–	72.2[fluorescence artefact?]	251.9[fluorescence artefact?]	66.0[fluorescence artefact?]
O=C(c1cccc(F)c1)N1CCN(C(=O)c2cc3ncc(Br)cn3n2)CC1	–	–	54.7	–	58.5
SMILES	Smad3 inh	FAK inh	ERa coact inh	ERa coact pot	ERb coact inh
NS(=O)(=O)c1ccc(NCc2cnc3ccccc3n2)cc1	–	·	·	·	·
Cc1ccc(-c2csc3ncn(CC(=O)N4CCOCC4)c(=O)c23)cc1C	–	–	–	–	78.2[fluorescence artefact?]
Cc1c(Cl)c(S(N)(=O)=O)cc(S(N)(=O)=O)c1NC(=O)c1ccc(Cl)cc1	–	·	·	·	·
COc1ccccc1CNC(=O)c1c(O)c2cc(OC)c(OC)cc2[nH]c1=O	–	–	57[fluorescence artefact?]	–	–
O=C(COC(=O)c1ccccc1Oc1ccccc1)NCc1ccco1	–	·	64	–	–
CC1(C)Cc2ccccc2-c2nnnn21	–	–	–	–	97[fluorescence artefact?]
Nc1ncnc2c1nc(-c1ccccc1)n2[C@H]1O[C@@H](CO)[C@H](O)[C@H]1O	–	·	·	·	·
Cc1nn(-c2ccc(F)cc2)c2nc(N)c(C#N)c(-c3cccs3)c12	–	–	–	243[fluorescence artefact?]	–
O=C(O)c1ccc(/C=N/N=C2c3ccccc3-c3ccccc32)cc1	–	·	·	·	·
O=S(=O)(c1ccc(N2CCN(S(=O)(=O)c3ccc4c(c3)OCCO4)CC2)nc1)N1CCCC1	–	–	–	275[fluorescence artefact?]	–
O=C(CSc1nnnn1-c1ccc2c(c1)OCCO2)c1cccc2c1OCCO2	–	–	–	375.4[fluorescence artefact?]	–
O=C(NCC1c2ccccc2CCN1C(=O)CN1CCOCC1)C1CCCCC1 (stereo not given)	63.2[fluorescence artefact?]	–	–	–	–
Cc1ccc2nc(-c3ccc(NC(=O)c4ccc(N)cc4)c(S(=O)(=O)O)c3)sc2c1	–	·	·	·	·
O=C(CNC(=O)c1ccco1)OCc1ccc(Cl)cc1	–	–	–	–	59.8
CCOc1ccc2nc3c(cc2c1)CN(CCOC)C(=NCCOC)S3	–	–	–	483[fluorescence artefact?]	–
COc1cc(-c2csc(C)n2)ccc1O	–	–	–	–	–
Clc1ccc(/C=C/c2nc(Cl)c(-c3ccc(Cl)cc3)c(Cl)n2)cc1	–	·	·	·	·
Cn1cnnc1SCc1cccc(Br)c1	–	–	–	–	52[fluorescence artefact?]
Cc1cccc(NC(=O)c2sc3nc(-c4ccc(F)cc4)cn3c2C)n1	–	–	–	839.4[fluorescence artefact?]	–
CC(C)NC[C@@H](O)c1ccc(O)c2ncccc12	–	·	·	·	·
CC1CC(C)CN(S(=O)(=O)c2ccc(C(=O)Nc3sccc3C(N)=O)cc2)C1 (stereo not given)	–	–	–	253[fluorescence artefact?]	–
Oc1ccccc1-c1nnc(SCCN2CCOCC2)n1Cc1ccccc1	–	–	–	–	59.4
Cc1cccc(C(OC(=O)c2ccco2)C(=O)NCc2ccccc2)n1 (stereo not given)	–	–	68[fluorescence artefact?]	–	74[fluorescence artefact?]
O=c1[nH]c(=O)n(Cc2ccco2)c2c1C(C(F)(F)F)(C(F)(F)F)N=C(CCC1CCCCC1)N2	–	–	–	–	–
COc1ccc(-c2cc(C(=O)Nc3cc(C)nn3-c3ccccc3)no2)cc1	–	–	–	–	–
SMILES	Smad3 inh	FAK inh	ERa coact inh	ERa coact pot	ERb coact inh
O=C(Nc1cccc(Cl)c1Cl)c1ccncc1	–	–	53.8[fluorescence artefact?]	–	–
Nc1nc(N)c2[nH]cnc2n1 (tested in a mixture with another compound)	–	·	·	·	·
COc1ccc(OC)c(NC(=O)CCN2CCCCCC2)c1	–	–	51[fluorescence artefact?]	–	–
CCCc1cc2c(=O)c(-c3ccc4c(c3)OCCO4)c(C)oc2cc1OS(C)(=O)=O	·	–	·	·	·
CC(C)NC(=O)COC(=O)c1ccccc1Oc1ccccc1	·	–	·	·	·
CCOC(=O)c1cn(-c2ccccc2)nc1-c1cccnc1	–	·	–	–	–
CCOC(=O)C1=C(c2ccccc2)O/C(=C(/C#N)C(F)(F)F)S1	–	–	–	–	–
Cc1ccc(S(=O)(=O)N2CCCCC2)cc1C(=O)Nc1ncn[nH]1	–	·	55	–	59
